Compound activity as filed in PubChem.
TDP1 cell CPT = qHTS for Inhibitors of human tyrosyl-DNA phosphodiesterase 1 (TDP1): qHTS in cells in presence of CPT | chicken DT40 Tdp1-/-;hTDP1 cells + 20 nM CPT, ATP luminescence, 48 h | Potency, µM (series often up to 46.2 µM), for inactives: at the top dose activity change, negative = growth inhibition, hits mostly inhibitors | actives 12% (n = 420,000) | AID 686979, 2013; also: potency is read from the fitted curve at half-maximal effect; % is scaled to controls: 0 for no effect and ±100 for the full control effect; nearly all actives have a fitted effect of over 55% in size
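Chicken DT40 Tdp1-/- cells complemented with human TDP1, 400 cells/well, exposed to compounds plus 20 nM camptothecin for at least 48 h at 37 C; viability read as ATP content by CellTiter-Glo luminescence.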
TDP1 block = qHTS Assay for Inhibitors of Tyrosyl-DNA Phosphodiesterase (TDP1); actives 0.28% (n = 350,000); Tyrosyl-DNA phosphodiesterase 1 (Homo sapiens), Q9NUW8; Potency, µM (titrated, usually from 130 µM), inactives show at the top dose activity change, negative = inhibition, actives largely listed as inhibitors; recombinant TDP1, AlphaScreen DNA substrate cleavage; also: potency is read from the fitted curve at half-maximal effect; % is scaled to controls: 0 for no effect and ±100 for the full control effect; nearly all actives have a fitted effect of over 40% in size
Target sequence (Q9NUW8 whole entry, looked up): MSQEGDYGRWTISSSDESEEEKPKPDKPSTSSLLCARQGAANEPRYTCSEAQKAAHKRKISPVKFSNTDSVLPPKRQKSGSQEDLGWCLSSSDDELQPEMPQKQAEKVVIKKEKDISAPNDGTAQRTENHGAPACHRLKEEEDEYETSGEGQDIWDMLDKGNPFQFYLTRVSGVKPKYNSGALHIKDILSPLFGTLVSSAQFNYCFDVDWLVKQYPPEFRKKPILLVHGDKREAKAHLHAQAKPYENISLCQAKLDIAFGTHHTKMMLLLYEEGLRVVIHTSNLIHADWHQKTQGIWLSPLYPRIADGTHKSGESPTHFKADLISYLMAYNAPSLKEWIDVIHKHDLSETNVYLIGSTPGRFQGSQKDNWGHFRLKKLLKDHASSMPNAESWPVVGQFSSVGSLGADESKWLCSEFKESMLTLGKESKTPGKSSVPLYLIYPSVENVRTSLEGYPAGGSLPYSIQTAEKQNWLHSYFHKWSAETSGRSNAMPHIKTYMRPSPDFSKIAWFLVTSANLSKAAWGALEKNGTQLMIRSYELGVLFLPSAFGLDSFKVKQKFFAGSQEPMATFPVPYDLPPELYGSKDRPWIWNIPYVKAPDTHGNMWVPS
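E. coli-derived human Tdp1, 1 nM final. Cpd preinc 15 min RT; substrate 15 nM final, 5 min RT; AS bead mix 10 ug/ml final, 10 min RT. Signal loss = tyrosine-FITC cleavage. No-enzyme wells = max signal.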
HepG2 tox = qHTS for Inhibitors of TGF-b: Cytotox Counterscreen; actives 0.76% (n = 410,000); HepG2 CAGA-GFP viability, ATP luminescence, 18 h; AID 588856, 2011; Potency, µM (doses to about 46.1 µM), inactives show at the top dose activity change, negative = cytotoxicity, actives largely listed as cytotoxic; also: potency is read from the fitted curve at half-maximal effect
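HepG2 CAGA-GFP cells (1000/well, DMEM with 1% FBS) received compound, then TGF-beta at 500 pg/mL final, and were incubated 18 hours at 37 degrees C. Viability was read by CellTiter-Glo luminescence. Media-only wells were set as complete cell-killing and DMSO as no toxicity.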
TGFb inhibitor = qHTS for Inhibitors of TGF-b; HepG2 CAGA-GFP TGF-b/SMAD3 reporter, GFP fluorescence, 18 h; TGF-beta stimulated, 500 pg/mL final; Potency, µM (titrated, usually from 46.1 µM), for the others: top-dose activity, negative = inhibition, usual class: inhibitors; actives 1.2% (n = 410,000); AID 588855, 2011; also: potency is read from the fitted curve at half-maximal effect; % is scaled to controls: 0 for no effect and ±100 for the full control effect; nearly all actives have a fitted effect of over 65% in size
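Inhibition was scored as loss of TGF-beta-induced (500 pg/mL final, 18 hours, 37 degrees C) GFP in HEPG2 cells carrying a CAGA-GFP reporter, in DMEM with 1% FBS. Well GFP was summed per cell; Activity was normalised to unstimulated and stimulated DMSO wells, then concentration-response fitting.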
IL1B secr inh = qHTS for Inhibitors of Inflammasome Signaling: IL-1-beta AlphaLISA Primary Screen. actives 4.7% (n = 360,000). THP-1 LPS/ATP IL-1B secretion, AlphaLISA, 16 h; hits give low values. activity change, % at 57.5 µM; in the data active = activity change below about -50%; inconclusive = mostly about -30% to -49%; also: % is scaled to controls: 0 for no effect and ±100 for the full control effect
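THP-1 cells pretreated 1 hr with compounds (up to 57.5 uM final), then stimulated with LPS (250 ng/mL final) plus ATP (1.25 mM final); secreted IL-1B measured by AlphaLISA after 16 hr, decreased signal indicating inhibition.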
DT40 TDP1 no CPT = qHTS for Inhibitors of human tyrosyl-DNA phosphodiesterase 1 (TDP1): qHTS in cells in absence of CPT. AID 686978, 2013. actives 15% (n = 420,000). Potency, µM (top dose mostly 46.2 µM), inactives show at the top dose activity change, negative = growth inhibition, usual class: inhibitors. DT40 Tdp1-/- hTDP1 cells, no CPT, ATP luminescence, 48 h; also: potency is read from the fitted curve at half-maximal effect; % is scaled to controls: 0 for no effect and ±100 for the full control effect; nearly all actives have a fitted effect of over 55% in size
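Readout: luminescence from CellTiter-Glo after 30 min in the dark at RT. Cells: DT40 Tdp1-/- with stable hTDP1, 400/well. Exposure: compounds alone, ≥48 hr, 37 °C.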
An asterisk follows results filed as active; [ ] = dose if it differs, or a comment. Hits are enriched below; roughly 19% of the tested compounds scored in any of these assays. Unless noted, calls follow the shape of the dose curve; as a rule, active = well fitted curve in the direction sought with a large enough effect; inconclusive = small, poorly fitted or top-dose-only effect, or another doubt; inactive = no such curve, though single readings can be large; an effect the other way counts as inactive or inconclusive.

For CC1CCCCC1n1c(=S)[nH]c2ccccc2c1=O (stereo not drawn) the results were TDP1 cell CPT 23µM*, TDP1 block 5%, HepG2 tox -66%, TGFb inhibitor inconclusive, IL1B secr inh 22 and DT40 TDP1 no CPT inconclusive.
For CCCCNc1c(-c2cc3ccccc3o2)nc2nc(C)cc(C)n12 the results were TDP1 cell CPT inconclusive, IL1B secr inh -10 and DT40 TDP1 no CPT 23µM*.
For Cc1cc(C)n(CCc2nc(-c3ccc(C)o3)cs2)n1 the results were TDP1 cell CPT inconclusive, TDP1 block -2%, HepG2 tox -2%, TGFb inhibitor 12%, IL1B secr inh 17 and DT40 TDP1 no CPT 16µM*.
`COC(=O)C1=CC(C(=O)c2cccs2)=NN(c2ccc(OC)cc2)C1C(=O)OC` (stereo not drawn) gave TDP1 cell CPT inconclusive, TDP1 block 11%, HepG2 tox -30%, TGFb inhibitor -27%, IL1B secr inh -69* and DT40 TDP1 no CPT inconclusive.
For COc1cccc(CNc2nc3ccccc3c3nc(-c4cccc(C)c4)nn23)c1 the results were TDP1 cell CPT inconclusive, TDP1 block -4%, HepG2 tox -15%, TGFb inhibitor 0% and DT40 TDP1 no CPT inconclusive.
Screening CS(=O)(=O)c1ccc(C(=O)Nc2ccc(-c3nc4ccccc4[nH]3)cc2)cc1 returned TDP1 cell CPT inconclusive, TDP1 block -1%, HepG2 tox -3%, TGFb inhibitor -8%, IL1B secr inh 6 and DT40 TDP1 no CPT inconclusive.
CCOC(=O)N1CCN(C(=O)/C=C/c2ccc(OC)cc2)CC1 was read as TDP1 cell CPT -5%, HepG2 tox 1%, TGFb inhibitor 11%, IL1B secr inh -3 and DT40 TDP1 no CPT 3%.
`COC(=O)c1ccc(C2c3c(oc4ccccc4c3=O)C(=O)N2CCCN2CCOCC2)cc1` (stereo not drawn) gave TDP1 cell CPT 21µM*, TDP1 block 1%, HepG2 tox -5%, TGFb inhibitor 6%, IL1B secr inh -21 and DT40 TDP1 no CPT inconclusive.
C=C1C=C(C)n2ncc(C(=O)Nc3ccc(F)cc3F)c2N1 was read as TDP1 cell CPT 1%, HepG2 tox 5%, TGFb inhibitor 12% and DT40 TDP1 no CPT 4%.
For CCOC(=O)CNS(=O)(=O)c1ccc(F)cc1Br the results were TDP1 block 4%, HepG2 tox -4% and TGFb inhibitor 4%.
For Cc1ccc(C2(c3ccccc3)NC(=O)N(CC(=O)NC3CCS(=O)(=O)C3)C2=O)cc1C (stereo not drawn) the results were TDP1 cell CPT -20%, TDP1 block 0%, HepG2 tox 0%, TGFb inhibitor -14%, IL1B secr inh -11 and DT40 TDP1 no CPT -5%.
For CCC(Oc1ccccc1)C(=O)N(Cc1ccccc1)c1ccccn1 (stereo not drawn) the results were TDP1 cell CPT inconclusive, TDP1 block -3%, HepG2 tox -5%, TGFb inhibitor -1%, IL1B secr inh 0 and DT40 TDP1 no CPT 16µM*.
For COc1ncc2nc(-c3cccc(C#N)c3)c(=O)n(CCC#N)c2n1 the results were TDP1 cell CPT 7% and DT40 TDP1 no CPT -8%.
`CCC(C)(C)NC(=O)C(c1ccc(F)cc1)N(Cc1ccco1)C(=O)c1snc(C(N)=O)c1N` (stereo not drawn) gave TDP1 cell CPT inconclusive, TDP1 block 5%, HepG2 tox -4%, TGFb inhibitor 10%, IL1B secr inh -2 and DT40 TDP1 no CPT -37%.
